# Source: the supplement of paper PMC11417369
# ± gives the standard deviation of the averaged measurements. Whole data set: some 25,000 sequences, median “ln(normalized median fluorescence intensity)” near 8.9, cut for the highest 2% near 10. For the sample, the highest values were picked, then their nearest neighbours and some sequences at random.
# Test system: PfAP2-LT AP2 domain (GST-tagged)
# Experiment: gcPBM binding intensity (ln(normalized median fluorescence intensity)); higher = stronger DNA binding
# Outline: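 GST-tagged P. falciparum DNA-binding domains, expressed in E. coli (about 25 μg on average), were applied for 1 h to an Agilent 4 × 180k array of primer-extended double-stranded 36-bp intergenic genomic probes plus negative controls. The binding buffer was 1× PBS with 1% milk, 0.2 mg/ml BSA, 0.5% salmon testes DNA and 0.03% Triton X-100. Bound protein was detected with Alexa488 anti-GST antibody and scanned at 488 nm. Binding intensity is the highest Masliner-normalised natural-log median intensity across replicate spots of either probe orientation.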
row,Sequence,gcPBM binding intensity (ln)
1,AGATATAAGAAAAGCACACACACACCCAAAAAAAAA [CACACA_site2826],10.2 ± 0.18
2,GTTTGAATGGCGCACTGTACACATATATACATATAG [XGTACX_site8619],9.13 ± 0.26
3,TTGTTTCCGATGAAAGAAAGGAAATTATAATATATC [GTGCAC_negctrl_site516],8.43 ± 0.44
4,GGACTATACAGTTATACACACACATATATATATAAT [CACACA_site7991],9.6 ± 0.4
5,GTTACATACAGATACACACACATATATATATATATA [CACACA_site4652],10.2 ± 0.4
6,AAAAAAAAAAAAAAAACACACACATATATATATATA [CACACA_site8571],9.72 ± 0.29
7,CCCACAGACGGACACACACACATATATATATATATA [CACACA_site4351],10.4 ± 0.22
8,TTTATTAATAATTATACACACATATAAAATGAATAA [CACACA_site1359],8.58 ± 0.51
9,ATTATAACACCTCCCCCCCTTTTTTTATGAAGACCA [CACACA_negctrl_site1043],10.1 ± 0.4
10,ATTTATATATTGCCCACACACATGTGATTATTTATA [CACACA_site1714],9.28 ± 0.46
11,TATATATATAGACACACACACACATATATATATATA [CACACA_site9366],10.02 ± 0.042
12,TGATAAGAAAAAGACTTTTCCTTCTTACTTTCTATG [CACACA_negctrl_site782],8.55 ± 0.59
13,AAAACACGCGGACACACACACACACGCCCACATATA [CACACA_site7105],10.1 ± 0.33
14,TAAACAAATAAATAAACACACAATATATGTATATAT [CACACA_site3803],9.05 ± 0.38
15,TACATATACAGACACACACACACACCCCCACAAAAA [CACACA_site495],10.45 ± 0.099
16,CACACCCACCAACACACACACACACCCACCCATATA [CACACA_site366],10.3 ± 0.12
17,ATTATGTGCCAATACACACACACATATATATATATA [CACACA_site468],10.38 ± 0.078
18,TTTCTGATATTTTTATATTTTCTTATATATATATAT [GTGCAC_negctrl_site652],8.77 ± 0.52
19,AATAATAACAAATGAACACACATATATATGAGCAAA [CACACA_site2121],9.13 ± 0.41
20,TAAGTTTGTCAATCAACACACACCTATTTATTATAT [CACACA_site3919],9.11 ± 0.35
21,CGATTTTTTAAGTTTGTGCACTTAAAAACTATAACA,8.53 ± 0.47
22,GTAAATACACATATGTGTACATATATATATATATAT [XGTACX_site3696],9.67 ± 0.31
23,CACAAAAGTAAGCACGCACACACAACCTGAAATAAA [CACACA_site166],9.59 ± 0.44

row,Sequence,gcPBM binding intensity (ln)
1,AAACATAAGAGACACACACACATATATAAATAAATA [CACACA_site7674],9.79 ± 0.38
2,CATATACATAAACACACACACACATAAATAAATATA [CACACA_site4864],10 ± 0.13
3,ATATAACATAGACACACACACATATAAATATATTAT [CACACA_site7865],9.67 ± 0.14
4,GAATTAAAATAATACGTACACACATGTATAATACAT [CACACA_site1004],9.21 ± 0.29
5,ACATACACATATACATGTACATATATATATATATAT [XGTACX_site5082],9.68 ± 0.3
6,TTTATAAACAAATGAACACACAAACATATTTATATA [CACACA_site7478],8.86 ± 0.42
7,AACAAACACAGACACACACACACACTAATATGATTA [CACACA_site8770],10.2 ± 0.45
8,ATGCAACTATATATATATATTATATGTATGAATAAT [XGTACX_negctrl_site434],8.97 ± 0.28
9,CTTACATATTACATATGTACATATACACCTTATGTC [XGTACX_site4679],9.19 ± 0.41
10,AAAAAAAAAAGACACACACACAAAAAAAGATATATA [CACACA_site6645],9.9 ± 0.38
11,ATATATATATATATATGTACATATGTATATTTTTTT [XGTACX_site1299],9.77 ± 0.44
12,CGCACCCAAATATATACACACATATATATATATATA [CACACA_site1651],10.1 ± 0.16
13,ATAAAAATAAAAAGTGTGCACACAAAAATATATATA [GTGCAC_site9931],9.62 ± 0.36
14,CACAGATAAATTAACACACACACACCCATATATATA [CACACA_site3960],10.05 ± 0.071
15,TTTGTGCCTATAAATTAACACACAGAAATATATAGA [CACACA_site8175],9.06 ± 0.28
16,AATACATATAATACAACACACAAGTAATATAAACCT [CACACA_site3597],9.34 ± 0.29
17,ATAAATAAAACAACAGTGCAATAAAATTAGTTGAGG,9.07 ± 0.54
18,AAAAAAACAACATGCACACGCACACCCAAAAAAAGC [CACACA_site72],9.84 ± 0.32
19,TAAAAGTTTTTATACATACACACCTATAAATTAAGT [CACACA_site2446],8.72 ± 0.36
20,AAAAAAATGAAACACACACACACATATATATATATA [CACACA_site1043],10.1 ± 0.085
21,AAAAAAAAAAAACACACACACATATATATATATATA [CACACA_site732],10.4 ± 0.19
22,TTTACATTTCAGTAGACACACAAAAAATAATACTAA [CACACA_site512],8.76 ± 0.43
23,ATATATATACCAAGTAGTACATTCTACAACTAATGT [XGTACX_site8653],8.79 ± 0.4
